Data reported in PubChem BioAssay (Tox21).
Records with an inconclusive call do not appear. Active and inactive are the calls of the source. Unless noted, calls follow the shape of the dose curve; as a rule, active = well fitted curve in the direction sought with a large enough effect in the repeat runs; inconclusive = weak or mixed curves; inactive = no such curve, though single readings can be large; an effect the other way counts as inactive or inconclusive.

What was measured:
[1] = qHTS assay for small molecules that induce genotoxicity in human embryonic kidney cells expressing luciferase-tagged ATAD5 (AID 651632); also: nearly all actives have a fitted effect of over 15% in size
Method in brief: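 Concentration-response screen for ATAD5 upregulation in HEK293T luciferase reporter cells; 16 hr treatment at 37C, then luminescence after 30 min with Amplite at room temperature.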

[2] = qHTS assay for small molecule agonists of the p53 signaling pathway - cell viability (AID 651633; calls by dose curve;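 also: p53RE-bla HCT reporter cells with a stable beta-lactamase p53 reporter; nearly all actives have a fitted effect of over 30% in size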)
Method in brief: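 Viability counter-read: CellTiter-Glo luminescence (30 min, room temperature) in the same p53RE-bla plates. These plates had been exposed to compounds for 16 h at 37 C.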

[3] = qHTS assay for small molecules that induce genotoxicity in human embryonic kidney cells expressing luciferase-tagged ATAD5 - cell viability (AID 651634; calls by dose curve; also: nearly all actives have a fitted effect of over 25% in size)
Method in brief: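 15.5 hr compound or vehicle exposure of HEK293T cells expressing luciferase-tagged ATAD5 at 37C; live-cell protease activity is read by fluorescence after 30 min of CellTiter-Fluor.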

[4] = qHTS assay for small molecule disruptors of the mitochondrial membrane potential - cell viability (AID 720634; calls by dose curve;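 also: human HepG2 liver cancer cells; nearly all actives have a fitted effect of over 20% in size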)
Method in brief: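 In this qHTS format, HepG2 cells plated overnight were pinned with compound, incubated 1 hr, and assayed for ATP luminescence with CellTiter-Glo after m-MPI dye addition.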

[5] = qHTS assay for small molecule disruptors of the mitochondrial membrane potential (AID 720635); also: potency is read from the fitted curve at half-maximal effect
Method in brief: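 Mitochondrial membrane potential tracked with Mito-MPS dye, red aggregates (ex 540/em 590 nm) against green monomers (ex 490/em 535 nm). Compound treatment 1 hr at 37C, dye 30 min in HepG2.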

[6] = qHTS assay to test for compound auto fluorescence at 590 nm (red) in HepG2 cells (AID 720674)
Method in brief: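 We screened compounds on adherent HepG2 cells, incubating them for an hour at 37 C in 5% CO2 before reading emission at 590 nm under 540 nm excitation; values reflect equivalence to Rose Bengal sodium fluorescence.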

[7] = qHTS assay to test for compound auto fluorescence at 460 nm (blue) in HEK293 cells (AID 720678)
Method in brief: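 Cells were seeded and left to adhere for 4-5 hr at 37C. Compounds were then pin-transferred. After an overnight incubation at 37C under 5% CO2, intrinsic fluorescence at 405/460 nm was measured and referenced to triamterene.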

[8] = qHTS assay to test for compound auto fluorescence at 590 nm (red) in HEK293 cells (AID 720679)
Method in brief: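 Each well held 2,000 HEK293 cells in medium containing 10% dialyzed FBS. Following 4-5 hr attachment at 37C, 23 nL test compound or DMSO was added; plates sat overnight, and red fluorescence (540/590nm) was recorded.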

[9] = qHTS assay to test for compound auto fluorescence at 535 nm (green) in HEK293 cells (AID 720680)
[10] = qHTS assay to test for compound auto fluorescence at 460 nm (blue) in HEK293 cell free culture (AID 720681)
Method in brief: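 Blue fluorescence (Ex 405/Em 460 nm, triamterene-equivalent) was read immediately after pin transfer of compound or DMSO into medium (DMEM, 10% FBS) without cells.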

[11] = qHTS assay to test for compound auto fluorescence at 535 nm (green) in HEK293 cell free culture (AID 720682)
Method in brief: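 Measurement is a direct plate read of green fluorescence (485 nm in, 535 nm out) after compound addition to serum-supplemented DMEM lacking cells, with fluorescein used to express intensities.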

[12] = qHTS assay to test for compound auto fluorescence at 590 nm (red) in HEK293 cell free culture (AID 720683)
Method in brief: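 Red-channel autofluorescence of compounds in culture medium (DMEM, 10% FBS), no cells, measured at 540/590 nm. Rose Bengal sodium is the reference fluorophore for equivalence.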

[13] = qHTS assay to test for compound auto fluorescence at 460 nm (blue) in HepG2 cell free culture (AID 720685)
Method in brief: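 Cell-free plates of MEM plus 10% FBS received 23 nL compound or DMSO vehicle; blue-channel (405/460 nm) intensity scored against triamterene as reference fluorophore.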

[14] = qHTS assay to test for compound auto fluorescence at 535 nm (green) in HepG2 cell free culture (AID 720686)
[15] = qHTS assay to test for compound auto fluorescence at 460 nm (blue) in HepG2 cells (AID 720687)
Method in brief: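 Blue-channel autofluorescence (Ex/Em 405/460 nm, triamterene-equivalent) was measured after 1 hr compound exposure at 37 C, 5% CO2. Cells were HepG2, plated overnight at 37 C in MEM plus 10% FBS.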

[16] = target: Glucocorticoid receptor (Homo sapiens) (UniProt P04150); assay: qHTS assay to identify small molecule agonists of the glucocorticoid receptor (GR) signaling pathway (AID 720691; active = well fitted activation curve with a large enough effect in the signal ratio in the repeat runs, not every such curve was filed as active; the % refers to the signal ratio); conditions: GR-bla HeLa, beta-lactamase reporter ratio, 18 h; activation: at 62.4 µM (top of the series)
Glucocorticoid receptor (Homo sapiens), sequence (P04150 whole entry, looked up): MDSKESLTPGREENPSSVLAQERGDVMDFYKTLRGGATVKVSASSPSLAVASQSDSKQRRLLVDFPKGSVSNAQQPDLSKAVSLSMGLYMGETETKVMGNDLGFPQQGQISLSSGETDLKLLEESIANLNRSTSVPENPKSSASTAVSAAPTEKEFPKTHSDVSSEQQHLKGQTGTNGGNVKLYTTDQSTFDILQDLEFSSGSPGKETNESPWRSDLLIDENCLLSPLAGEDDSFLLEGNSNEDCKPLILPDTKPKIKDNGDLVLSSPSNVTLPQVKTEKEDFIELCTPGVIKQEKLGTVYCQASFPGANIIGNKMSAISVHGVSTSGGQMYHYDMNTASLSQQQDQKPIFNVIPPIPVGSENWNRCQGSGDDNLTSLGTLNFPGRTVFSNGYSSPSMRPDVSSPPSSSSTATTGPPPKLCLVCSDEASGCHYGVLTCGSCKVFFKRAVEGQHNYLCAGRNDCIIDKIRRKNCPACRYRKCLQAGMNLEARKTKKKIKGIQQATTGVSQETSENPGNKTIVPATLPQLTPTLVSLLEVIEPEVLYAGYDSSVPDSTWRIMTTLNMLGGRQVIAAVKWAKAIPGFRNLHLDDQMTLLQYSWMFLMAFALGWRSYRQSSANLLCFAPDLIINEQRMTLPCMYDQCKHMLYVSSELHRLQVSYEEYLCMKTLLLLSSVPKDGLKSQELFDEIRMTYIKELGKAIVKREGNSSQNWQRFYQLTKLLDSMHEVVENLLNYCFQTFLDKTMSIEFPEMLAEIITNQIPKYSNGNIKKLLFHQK
Method in brief: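 Measures GR pathway activation through a GRE-beta-lactamase reporter stably integrated in HeLa cells, with 18 h compound treatment at 37 C and fluorescence detection using a FRET substrate.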

[17] = target: Glucocorticoid receptor (Homo sapiens) (UniProt P04150); assay: qHTS assay to identify small molecule antagonists of the glucocorticoid receptor (GR) signaling pathway (AID 720692; active = well fitted inhibition curve with a large enough effect in the signal ratio in the repeat runs, not every such curve was filed as active; the % refers to the signal ratio; also: potency is read from the fitted curve at half-maximal effect)
Method in brief: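 Tox21 10K library screened in concentration-response for blockade of dexamethasone (5 nM final)-induced GRE-bla reporter activity in HeLa cells; 18 h treatment, fluorescence read.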

[18] = qHTS assay to test for compound auto fluorescence at 535 nm (green) in HepG2 cells (AID 720675)
[19] = qHTS assay to test for compound auto fluorescence at 590 nm (red) in HepG2 cell free culture (AID 720684)
Method in brief: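 No cells present: MEM + 10% FBS only. Compound pinned in, red label read (540/590 nm). Activity = fluorescence equivalent to Rose Bengal sodium.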

Measured: Potency

CC(=O)N[C@@H]([C@@H](O)[C@H](O)[C@H](O)CO)[C@@H](O)CC(=O)C(=O)O
not listed: [18] | [19]
inactive: all other assays above

O=C(Cn1c(=O)sc2ccc(Cl)cc21)N1CCN(CCO)CC1
not listed: [10]
inactive: all other assays above

CC(CC(c1ccccc1)c1ccccc1)NC(C)(C)C (centres undefined)
not listed: [5] | [16] | [17]
inactive: all other assays above

C#C[C@]1(O)CC[C@H]2[C@@H]3CCC4=CC(=O)CC[C@@H]4[C@H]3C(=C)C[C@@]21CC
active: [17] 0.379 µM
not listed: [9] | [10]
inactive: all other assays above

COC(=O)CCC[N+](C)(C)C
not listed: [16] | [17] | [18]
inactive: all other assays above

CCC(Oc1ccccc1)C(=O)N[C@@H]1C(=O)N2[C@@H]1SC(C)(C)[C@@H]2C(=O)O (some centres undefined)
not listed: [5] | [16] | [17]
inactive: all other assays above

CC(C)(C)NCC(O)CSc1nc(-c2ccc(C(N)=O)s2)cs1 (centres undefined)
active: [5] 13.3 µM
not listed: [12] | [16]
inactive: all other assays above

COC(F)(F)C(Cl)Cl
not listed: [9] | [12]
inactive: all other assays above

NC(N)=NCC1COc2ccccc2O1 (centres undefined)
not listed: [16] | [17] | [18]
inactive: all other assays above

FCOC(C(F)(F)F)C(F)(F)F
not listed: [10] | [12]
inactive: all other assays above

COc1ccc(-c2noc(CC(=O)O)c2-c2ccc(OC)cc2)cc1
not listed: [5]
inactive: all other assays above

CCN(CC)CCC(=O)N1c2ccccc2Sc2ccc(Cl)cc21
not listed: [5] | [17]
inactive: all other assays above

c1ccc2c(c1)Sc1ccccc1N2CCN1CCCC1
not listed: [5] | [17]
inactive: all other assays above
